Compound activity from PubChem BioAssay.
Pf growth 96h: P. falciparum growth inhibition at 96 hour, primary screen for plastid delayed-death inhibitors; P. falciparum luciferase reporter growth, 96 h; Potency, µM (doses to about 28.7 µM), inactives show at the top dose activity change, negative = inhibition, usual class: inhibitors; 320,000 tested, 6.9% active; AID 504834; note: potency is the fitted concentration of half-maximal effect
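Delayed-death screen, second-generation endpoint: infected erythrocytes, 2% hematocrit, 0.05% parasitemia final; 96 hours at 37 C, 5% CO2; luciferase detection reagent; luminescence decrease equals reduced growth.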
HCMV antiviral: human cytomegalovirus inhibition | 410,000 tested, 4.5% active | activity change, negative = inhibition, % at 57.5 µM | HFF cells, HCMV-luciferase reporter, 72 h; stronger effect = lower value; in the data active = activity change below about -60%; inconclusive = no clear call, values can overlap the other calls; inactive = above about -39%
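Inhibition of viral replication was scored as loss of reporter luminescence in HFFs infected with HCMV-luciferase (MOI 1 PFU/cell) for 72 h; compounds tested at 2 doses, normalized to buffer and Salinomycin controls.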
Pf growth 48h: inhibits P. falciparum growth in the first generation, 48 h | P. falciparum luciferase growth in erythrocytes, 48 h | Potency, µM (highest dose often 28.7 µM), for inactives: at the highest dose activity change, negative = inhibition, hits mostly inhibitors | 310,000 tested, 5.9% active | AID 504832; note: potency is the fitted concentration of half-maximal effect
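Luciferase-expressing parasites in RBCs, 2% Hct / 0.1% parasitemia final; RPMI 1640 + 0.5% Albumax; 37 C, 5% CO2, one generation; luminescence read-out, lower signal = inhibition.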
Sm TGR inh: S. mansoni TGR enzyme inhibition; 360,000 tested, 3% active; purified TGR, DTNB reduction, TNB absorbance 405 nm; Potency, µM (doses to about 114 µM), for the others: at the highest dose activity change, negative = inhibition, most hits filed as inhibitors; note: potency is the fitted concentration of half-maximal effect; nearly all actives have a fitted effect of over 60% in size
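TGR 20 nM + NADPH 100 uM (dispensed conc.), cpd preinc 15 min RT; start with NADPH (500 uM addition) then DTNB (15 mM addition). Kinetic TNB absorbance, 405 nm filter. Four-parameter Hill fit across titration.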
Giardia FBPA inh: blocks Giardia fructose-bisphosphate aldolase activity. 290,000 tested, 0.71% active. Potency, µM (highest dose often 59.6 µM), for inactives: top-dose activity, negative = inhibition, usual class: inhibitors. purified Giardia FBPA; note: potency is the fitted concentration of half-maximal effect; nearly all actives have a fitted effect of over 55% in size
Target sequence (A8B2U2 whole entry, looked up): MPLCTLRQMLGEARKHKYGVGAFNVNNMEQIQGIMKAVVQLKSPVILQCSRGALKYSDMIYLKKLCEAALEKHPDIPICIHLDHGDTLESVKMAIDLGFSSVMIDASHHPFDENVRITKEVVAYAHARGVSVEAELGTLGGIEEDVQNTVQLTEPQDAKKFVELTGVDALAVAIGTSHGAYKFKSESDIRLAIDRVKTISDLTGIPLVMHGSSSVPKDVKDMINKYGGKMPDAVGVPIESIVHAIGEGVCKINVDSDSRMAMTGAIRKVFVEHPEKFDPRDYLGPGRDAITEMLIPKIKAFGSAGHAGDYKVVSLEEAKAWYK
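Giardia FBPA (40 nM reagent) was preincubated 10 min at RT with compound (up to 57.5 uM final), then substrate plus GAPDH/TPI/NAD/arsenate coupling system with diaphorase/resazurin was added; resorufin fluorescence (525/598 nm) was read after 20 min.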
The depositor's hits bear a star; ? = inconclusive; . = not tested or not shown; [ ] = dose if it differs, or a comment. Only some compounds are listed: those with a hit (about 14% of all), similar ones and a draw of the others. Unless noted, calls come from the whole dose curve; as a rule, active = well fitted curve in the direction sought with a large enough effect; inconclusive = small, poorly fitted or top-dose-only effect, or another doubt; inactive = no such curve, though single readings can be large; an effect the other way counts as inactive or inconclusive. % is set by controls: 0 for no effect and ±100 for the full control effect.

SMILES | Pf growth 96h | HCMV antiviral | Pf growth 48h | Sm TGR inh | Giardia FBPA inh
COc1ccc(/C=C/c2onc(C)c2S(=O)(=O)N2CCC(C(=O)N3CCCCCC3)CC2)cc1 | ? | -69* | 4.1µM* | -10% | -1%
N#Cc1ccc(N/N=C/c2cn(-c3ccccc3)nc2-c2ccccc2)c([N+](=O)[O-])c1 | 0.52µM* | 39 | ? | -20% | 20%
Cn1ncc(Cl)c(Oc2ccc(Cl)cc2)c1=O | 15% | 59 | -10% | -12% | 2%
COc1ccc(C(CNC(=O)c2cccc(S(=O)(=O)Nc3ccccc3OC)c2)N2CCCC2)cc1 (centres undefined) | 13µM* | -13 | ? | -7% | .
Cc1nn2c(=O)cc(CSCC(=O)Nc3ccccc3F)nc2s1 | ? | 4 | 10% | -1% | .
COc1ccc(Cn2nnc3c(=O)[nH]c(C4CCCN(C(=O)c5ccc(C)cc5)C4)nc32)cc1 (centres undefined) | . | -2 | . | 1% | .
CN(C(=O)CN1C(=O)S/C(=C\c2ccc(Cl)cc2)C1=O)C1CCS(=O)(=O)C1 (centres undefined) | -11% | -37 | -12% | -14% | 10%
O=C(COC(=O)c1ccccc1-n1cnnn1)c1ccc(F)c(F)c1 | 74% | 1 | 59% | -29% | .
CCCOc1ccc2c(c1)C(=NN=C(N)N)c1cc(OCCC)ccc1-2 | 5% | 39 | 0.66µM* | 13% | -11%
COc1ccc(N(C(=O)c2snc(C(N)=O)c2N)C(C(=O)NCc2ccccc2)c2ccc(F)cc2)c(OC)c1 (centres undefined) | 25% | -80* | 10µM* | -1% | 5%
O=c1cc(O)c2sc(Nc3ccc(Cl)c(F)c3)nc2[nH]1 | 5.9µM* | -77* | 1.7µM* | 0% | -20%
O=C(O)c1nccnc1C(=O)Nc1ccccc1-c1ccccc1 | -1% | 47 | -64% | -3% | 16%
CS(=O)(=O)N1CCc2cc(-c3csc(NC(=O)C(c4ccccc4)c4ccccc4)n3)ccc21 | . | -16 | 13µM* | 16% | -5%
Cc1nc(-c2cccc(NC(=O)c3ccco3)c2)cs1 | -22% | -87* | ? | -4% | .
C#CCOCCOCCOCCNc1nc(N2CCN(C(=O)C(CCC(=O)O)n3cc(C(N)CC(C)C)nn3)CC2)nc(N2CCN(C(=O)C(Cc3cc4ccccc4[nH]3)n3cc(C(N)Cc4ccc(O)cc4)nn3)CC2)n1 (centres undefined) | 2% | . | -13% | 50% | -17%
COc1cc(C(C)=O)ccc1Oc1ncnc2c1cnn2-c1ccc(F)cc1 | 177% | -24 | 164% | -19% | 2%
Cn1c(SCC(=O)Nc2ccc(N3CCOCC3)c(Cl)c2)nnc1C(O)c1ccccc1 (centres undefined) | 21% | 13 | ? | 6% | -8%
CCN(CC(=O)Nc1c(F)cccc1F)C(=O)c1cnccn1 | 20% | -14 | 0% | -1% | .
C#CCOCCOCCOCCNc1nc(N2CCN(C(=O)C(Cc3cc4ccccc4[nH]3)n3cc(C(N)Cc4ccc(O)cc4)nn3)CC2)nc(N2CCN(C(=O)C(Cc3cc4ccccc4[nH]3)n3cc(C(N)Cc4ccc(O)cc4)nn3)CC2)n1 (centres undefined) | ? | . | 2.3µM* | -15% | 1%
COc1cccc(/C=N/Nc2ncnc3c2[nH]c2ccc(C)cc23)c1OC | ? | 33 | ? | -1% | 0%
O=C(CNC(=O)c1ccc(F)cc1)NCc1ccc(S(=O)(=O)N2CCOCC2)cc1 | 6% | -15 | ? | 89µM* | .
CCCCCC(=O)Nc1ccc(NC(=O)c2cc3ccccc3o2)c(OC)c1 | . | -30 | . | -3% | .
CN1C(=O)CCC1c1cccnc1 (centres undefined) | 1.1µM* | . | -5% | . | 2%
CCN(CC)c1ccc2c(c1)CCCN2 | 10µM* | . | 10µM* | 5µM* | ?
COc1ccccc1C1=NNC(=Nc2cccc(S(=O)(=O)N(C)C)c2)SC1 | ? | -80* | 1.9µM* | 6% | -30%
SMILES | Pf growth 96h | HCMV antiviral | Pf growth 48h | Sm TGR inh | Giardia FBPA inh
COc1cc(C(=O)NCc2nnc(SCC(=O)NC3CCCC3)o2)cc(OC)c1OC | 8.3µM* | -35 | 18% | -4% | .
COc1cccc(-n2c(C)c3c(OC)cccc(=O)c3c2C)c1 | ? | 5 | 4.1µM* | 22µM* | ?
Cc1cccc(N(C)C(=O)CCS(=O)(=O)c2cccc3nonc23)c1 | ? | -66* | -17% | ? | 2%
Cc1ccc(Oc2cc([N+](=O)[O-])cc3c2C(=O)Nc2ccccc2O3)cc1 | 44% | -78* | ? | -18% | -4%
O=C(CSc1nc(-c2ccccc2)c(-c2ccccc2)[nH]1)Nc1ccc2c(c1)OCO2 | ? | -68* | -3% | -10% | -2%
CCS(=O)(=O)N1CCN(c2ccc(C(=O)NC34CC5CC(CC(C5)C3)C4)cc2[N+](=O)[O-])CC1 | 5.9µM* | -23 | 5.9µM* | -1% | -26%
CCc1nnc(SCC(=O)Nc2ccc(F)cc2)o1 | ? | -7 | 25% | 0% | .
C/C=C\C=C/C(=O)Nc1cccc(C2=NOC3(C2)C[C@@H](C(N)=O)N(C(=O)/C=C/C=C\C)C3)c1 (some centres undefined) | ? | . | 99% | ? | -29%
COCCn1c(=NC(=O)CCS(=O)(=O)c2ccccc2)sc2cc(C(=O)OC)ccc21 | 8% | -2 | 1% | -14% | .
O=C(NCc1ccc(F)cc1)c1cc(-c2ccc(Cl)cc2)n[nH]1 | . | -7 | . | -8% | .
Cc1cc2n(n1)CCC(=O)N2Cc1ccc(C(=O)Nc2cc(Cl)ccc2C)cc1 | . | -31 | . | 6% | .
Cc1ccc(-n2c(-c3ccco3)nc3c(cnn3-c3ccc(C)cc3)c2=O)cc1 | -3% | -6 | . | -8% | 0%
CCCSc1ccc(C(=O)Nc2ccc(F)cc2F)cn1 | 32% | -62* | 28% | 1% | 3%
CCN(c1ccccc1)S(=O)(=O)c1ccc(C(=O)Nc2cccc(NC(C)=O)c2)cc1 | . | -7 | . | . | .
Nc1nc(NCCO)nc(NC2CCCCC2)c1[N+](=O)[O-] | 5.2µM* | ? | . | -7% | 7%
CNc1ccc(Br)cc(C(=O)/C=C/c2cccc(OC)c2OC)c1=O | ? | -92* | ? | 7.1µM* | ?
Oc1c(C(c2ccc(Cl)cc2)N2CCOCC2)sc2nc(-c3ccco3)nn12 (centres undefined) | . | 3 | . | 4% | .
Cc1ccc2nc(N(CCCN(C)C)C(=O)c3ccc(S(=O)(=O)N4CCc5ccccc5C4)cc3)sc2c1 | ? | -103* | ? | 2% | -24%
COc1ccc2c(c1)c1ccc3c(c1n2C)C(=O)C=CC3=O | ? | 2 | ? | 1.3µM* | ?
Cc1ccccc1Oc1ncnc(N)c1[N+](=O)[O-] | ? | -33 | -3% | -3% | 2%
CCc1cccc(C)c1NC(=O)c1cnn(-c2ccc(F)cc2)c1-n1cccc1 | . | -10 | . | 0% | .
CC1Cc2ccccc2N1C(=O)COC(=O)c1ccc(Br)o1 (centres undefined) | 26% | 12 | 11% | -3% | 1%
COc1ccc(-n2ncc3c(N4CCC(C)CC4)ncnc32)cc1 | 369% | 110 | 311% | 0% | -12%
O[C@H]1c2ccccc2[C@H](Cc2cncs2)[C@@H]1Br | 42% | 14 | 22% | -6% | .
